From PubChem BioAssay (NCATS)
Records with an inconclusive call do not appear. Activity calls are given as the source filed them. Calls follow the shape of the dose curve; as a rule, active = well fitted curve in the direction sought with a large enough effect; inconclusive = small, poorly fitted or top-dose-only effect, or another doubt; inactive = no such curve, though single readings can be large; an effect the other way counts as inactive or inconclusive. *1 amine or outer side, *2 acyl side, *3 side chain or, on linkers, in order; H or OH if unused. Where a SMILES comes first, the peptide text is derived from it. Bridges are numbered along the chain shown (N, C = ends). [ ]: non-standard residue; d: D form. The star is where a group is joined. ξ: configuration not given here. X10 = NC1=NCCC(C(N[*:1])C(=O)[*:2])N1; ΔAla(3-NHCONH2) = NC(=O)NC=C(N)C(=O)O; ξβ3hOrn = NCCCC(N)CC(=O)*; Dap = NC[CH](N)C(=O)O

What was measured:
[1] = qHTS assay for measurement of the activity of small molecule inhibitors on Zika virus induced Caspase-3 activity in human iPSC derived neural progenitor cells (hNPCs) (AID 1224857); also: % of control where 0% means no effect; nearly all actives have a fitted effect of over 65% in size
Outline: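 In medium with heparin 2 ug/ml and cyclopamine 2 uM, hNPCs (350 cells/well) received compound for one hour and then Zika virus at 2 FFU/cell; caspase activity was measured by Caspase-Glo 3/7 luminescence 6 h post-infection.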

[2] = qHTS assay for measurement of the activity of small molecule inhibitors on Zika virus induced Caspase-3 activity in human astrocytoma cells (AID 1224859);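 also: plate controls were ZIKV-infected untreated cells for no effect and uninfected cells for full effect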
Outline: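 A cell-based luminescent caspase-3/7 assay used SNB-19 cells infected with ZIKV (2 FFU/cell) for 6 h following 1 h compound pretreatment.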

[3] = NS1 protein of Zika virus - qHTS assay to identify small molecule inhibitors in human HEK 293 cells (AID 1347053);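 also: series mostly up to about 46 µM; plate controls were infected untreated cells for no effect and uninfected cells for full effect; nearly all actives have a fitted effect of over 55% in size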
Outline: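 Following 20 h seeding, HEK 293 cells took compound, then 1 h later ZIKV MR766 (MOI = 0.5). Incubation ran 24 h at 37 C before TR-FRET detection of NS1; a drop in signal indicates inhibition.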

[4] = qHTS of pediatric cancer cell lines to identify multiple opportunities for drug repurposing: Primary screen for TC32 cells (AID 1347089); also: % is scaled to controls: 0 for no effect and ±100 for the full control effect; nearly all actives have a fitted effect of over 60% in size
Outline: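 qHTS, TC32, 48 h drug treatment, CellTiter-Glo luminescence as a proxy for metabolically active cells; primary top concentration 46 µM (MIPE 11-pt, NPC 8-pt); confirmatory 11-pt.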

[5] = qHTS of pediatric cancer cell lines to identify multiple opportunities for drug repurposing: Primary screen for DAOY cells (AID 1347090);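 also: series mostly up to about 46 µM; plate controls were DMSO for no effect and bortezomib for full effect; nearly all actives have a fitted effect of over 55% in size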
Outline: (§1)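 Viability measured as metabolically active cells via CellTiter-Glo luminescence following 48 hours of compound exposure, 11-point dilutions in confirmatory testing. 500-1,000 cells/well plated 5 hours before dosing; controls were DMSO and 2.3 µM bortezomib.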

[6] = qHTS of pediatric cancer cell lines to identify multiple opportunities for drug repurposing: Primary screen for SJ-GBM2 cells (AID 1347091);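 also: plate controls were DMSO neutral control for no effect and bortezomib for full effect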
Outline: as §1

[7] = qHTS of pediatric cancer cell lines to identify multiple opportunities for drug repurposing: Primary screen for A673 cells (AID 1347092); also: % is scaled to controls: 0 for no effect and ±100 for the full control effect; nearly all actives have a fitted effect of over 45% in size
Outline: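 Luminescence from CellTiter-Glo, taken after 15 min at room temperature, served as the proxy for metabolically active cells following 48 h treatment. Both potency and efficacy were taken from curves fitted to the titration data.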

[8] = qHTS of pediatric cancer cell lines to identify multiple opportunities for drug repurposing: Primary screen for SK-N-MC cells (AID 1347093);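 also: series mostly up to about 46 µM; plate controls were DMSO neutral control for no effect and bortezomib for full effect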
Outline: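 Metabolically active cells were quantified by ATP-dependent luminescence (CellTiter-Glo, 15 min at room temperature) following 48 h treatment. Cells had been plated at 500-1,000 per well and settled for 5 h beforehand.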

[9] = qHTS of pediatric cancer cell lines to identify multiple opportunities for drug repurposing: Primary screen for BT-37 cells (AID 1347094);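 also: series mostly up to about 57 µM; plate controls were DMSO for no effect and bortezomib for full effect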
Outline: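 Cells plated at 500-1,000/well in growth medium, compounds added after 5 h. MIPE tested at 11 points (from 0.78 nM), NPC at 8 points (from 0.59 nM). CellTiter-Glo luminescence after 48 h; concentration-response curves from primary screen.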

NC(=O)NC1N=C([O][Al])NC1=O (configuration not stated)
inactive: Potency [1] | outcome [2] | Potency [3] | Potency [4] | Potency [5] | Potency [6] | Potency [7] | Potency [8] | Potency [9]

CN(C)CCCOC1(Cc2ccccc2)CCCCCC1
inactive: Potency [1] | outcome [2] | Potency [3] | Potency [4] | Potency [5] | Potency [6] | Potency [7] | Potency [8] | Potency [9]

NCCCC(N)CC(=O)NCC1NC(=O)C(CO)NC(=O)C(N)CNC(=O)C(C2CCN=C(N)N2)NC(=O)C(=CNC(N)=O)NC1=O (stereo not drawn) (H-[Dap]S[Dap](ξβ3hOrn)[ΔAla(3-NHCONH2)][X10]; lactam 1-C; configuration not given here)
inactive: activity change, negative = inhibition [1] 2.09% [at 0.568 µM] | activity change, negative = inhibition [2] -8.34% [at 0.568 µM] | activity change, negative = inhibition [3] 1.27% [at 0.593 µM] | activity change, negative = cytotoxic [4] 5.9% [at 0.594 µM] | activity change, negative = cytotoxic [5] 6.38% [at 0.597 µM] | activity change, negative = cytotoxic [6] 34.8% [at 0.597 µM] | activity change, negative = cytotoxic [7] -4.68% [at 0.597 µM] | activity change, negative = cytotoxic [8] -13.5% [at 0.597 µM] | activity change, negative = cytotoxic [9] 18% [at 0.745 µM]

CCC(=O)O[C@]1(C(=O)COC)[C@@H](C)C[C@H]2[C@@H]3CCC4=CC(=O)C=C[C@]4(C)C3(F)[C@@H](O)C[C@@]21C (some centres not stated)
inactive: Potency [1] | outcome [2] | Potency [3] | Potency [4] | Potency [5] | Potency [6] | Potency [7] | Potency [8] | Potency [9]

CC(C)C(=O)Nc1cccc(C2CN3CCSC3=N2)c1 (configuration not stated)
inactive: Potency [1] | outcome [2] | Potency [3] | Potency [4] | Potency [5] | Potency [6] | Potency [7] | Potency [8] | Potency [9]

NS(=O)(=O)c1cc2c(cc1Cl)CN(C1CCCCC1)C2=O
inactive: Potency [1] | outcome [2] | Potency [3] | Potency [4] | Potency [5] | Potency [6] | Potency [7] | Potency [8] | Potency [9]

CC(=O)OC[C@H]1O[C@@H](OC(C)=O)[C@H](OC(C)=O)[C@@H]1OC(C)=O
inactive: Potency [1] | outcome [2] | Potency [3] | Potency [4] | Potency [5] | Potency [6] | Potency [7] | Potency [8] | Potency [9]

CCCC(CCC)(C(=O)OCC)C(=O)OCC
inactive: Potency [1] | outcome [2] | Potency [3] | Potency [4] | Potency [5] | Potency [6] | Potency [7] | Potency [8] | Potency [9]

Cc1ccc2c(Cl)cc(Cl)c(O)c2n1
inactive: Potency [1] | outcome [2] | Potency [3] | Potency [4] | Potency [5] | Potency [6] | Potency [7] | Potency [8] | Potency [9]

O=C1CC2(CCCC2)CC(=O)N1
inactive: Potency [1] | outcome [2] | Potency [3] | Potency [4] | Potency [5] | Potency [6] | Potency [7] | Potency [8] | Potency [9]

COc1ccc(/C(C)=C/C(=O)O)c(OC)c1
inactive: Potency [1] | outcome [2] | Potency [3] | Potency [4] | Potency [5] | Potency [6] | Potency [7] | Potency [8] | Potency [9]

OC1(c2ccccc2)CCNCC1
inactive: Potency [1] | outcome [2] | Potency [3] | Potency [4] | Potency [5] | Potency [6] | Potency [7] | Potency [8] | Potency [9]

Cc1onc(-c2c(Cl)cccc2Cl)c1C(=O)Cl
inactive: Potency [1] | outcome [2] | Potency [3] | Potency [4] | Potency [5] | Potency [6] | Potency [7] | Potency [8] | Potency [9]

CSCC[C@H](NC(=O)[C@H](Cc1c[nH]c2ccccc12)NC(=O)CCNC(=O)OC(C)(C)C)C(=O)N[C@@H](CC(=O)O)C(=O)N[C@@H](Cc1ccccc1)C(N)=O
inactive: Potency [1] | outcome [2] | Potency [3] | Potency [4] | Potency [5] | Potency [6] | Potency [7] | Potency [8] | Potency [9]

CC1(C)O[C@@H]2C[C@H]3[C@@H]4C[C@H](F)C5=CC(=O)C=C[C@]5(C)[C@@]4(F)[C@@H](O)C[C@]3(C)[C@]2(C(=O)CO)O1
inactive: Potency [1] | outcome [2] | Potency [3] | Potency [4] | Potency [5] | Potency [6] | Potency [7] | Potency [8] | Potency [9]

CN1Cc2cc(C(=O)N3CCC(C4CCNCC4)CC3)ccc2N[C@@H](CC(=O)O)C1=O
inactive: Potency [1] | outcome [2] | Potency [3] | Potency [4] | Potency [5] | Potency [6] | Potency [7] | Potency [8] | Potency [9]

c1ccc2c(c1)CCc1ccccc1N2
inactive: Potency [1] | outcome [2] | Potency [3] | Potency [4] | Potency [5] | Potency [6] | Potency [7] | Potency [9]

N=C(N)c1ccc(OCCCOc2ccc(C(=N)N)cc2)cc1
inactive: Potency [1] | outcome [2] | Potency [3] | Potency [4] | Potency [5] | Potency [6] | Potency [7] | Potency [8] | Potency [9]

Cc1ccc2ccc(Cl)cc2n1
inactive: Potency [1] | outcome [2] | Potency [3] | Potency [4] | Potency [5] | Potency [6] | Potency [7] | Potency [8] | Potency [9]

Cc1ccc(C(=O)C(=O)O)cc1C
inactive: Potency [1] | outcome [2] | Potency [3] | Potency [4] | Potency [5] | Potency [6] | Potency [7] | Potency [8] | Potency [9]

CC(C)(C)CC(=O)OCC(=O)[C@@]1(O)CC[C@H]2[C@@H]3CCC4=CC(=O)C=C[C@]4(C)[C@H]3[C@@H](O)C[C@@]21C
inactive: Potency [1] | outcome [2] | Potency [3] | Potency [4] | Potency [5] | Potency [6] | Potency [7] | Potency [8] | Potency [9]

CCn1ccc(NS(=O)(=O)c2ccc(N)cc2)nc1=O
inactive: Potency [1] | outcome [2] | Potency [3] | Potency [4] | Potency [5] | Potency [6] | Potency [7] | Potency [8] | Potency [9]
